Most compounds without a hit are left out; they make up all but 1.2% or so of the library.
A3G deaminase: blocks human APOBEC3G single-stranded DNA deamination; Q9HC16; recombinant A3G, ssDNA deamination FAM/TAMRA fluorescence; inhibition, % at 20 µM; actives 0.28% (n = 330,000);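 active means inhibition of at least 40% at 20 µM, with no more than 30% in the related APOBEC3A deaminase screen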;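 further: plate controls were DMSO wells with A3G for no effect and wells lacking A3G enzyme for full effect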
Target sequence (Q9HC16 whole entry, looked up): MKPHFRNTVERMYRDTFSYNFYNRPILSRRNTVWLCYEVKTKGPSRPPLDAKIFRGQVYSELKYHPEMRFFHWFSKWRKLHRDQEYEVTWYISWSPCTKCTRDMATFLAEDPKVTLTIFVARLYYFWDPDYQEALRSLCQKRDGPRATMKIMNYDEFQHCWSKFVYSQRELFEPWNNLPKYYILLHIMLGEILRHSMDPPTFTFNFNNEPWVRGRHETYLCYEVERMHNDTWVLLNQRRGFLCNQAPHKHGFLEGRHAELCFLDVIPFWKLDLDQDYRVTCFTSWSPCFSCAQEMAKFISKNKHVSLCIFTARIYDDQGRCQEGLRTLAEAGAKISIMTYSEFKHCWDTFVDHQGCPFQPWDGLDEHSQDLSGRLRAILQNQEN
PolyA inh: blocks polyadenylation in yeast reporter cells; S. cerevisiae SKY197-pL101 polyadenylation reporter, beta-gal luminescence; efflux-impaired pdr1/pdr3 knockout yeast; score 100 = 6 SD above DMSO; actives 0.02% (n = 300,000); activity score, % at 12 µM;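 active means lowest replicate activity score at least 50, where 100 means six control SD above control mean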;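 further: yeast exposed to compound for 9 h at 30 °C; higher score means more reporter readthrough which indicates perturbed polyadenylation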
A3A deaminase: inhibitors of human APOBEC3A DNA deaminase; P31941; recombinant A3A, FAM/TAMRA ssDNA deamination fluorescence; inhibition, % at 20 µM; actives 0.41% (n = 330,000); AID 493011;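 active means at least 40% inhibition at 20 µM here, with at most 30% in a related deaminase screen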;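 further: plate controls were A3A with DMSO for no effect and wells lacking A3A enzyme for full effect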
Target sequence (P31941 whole entry, looked up): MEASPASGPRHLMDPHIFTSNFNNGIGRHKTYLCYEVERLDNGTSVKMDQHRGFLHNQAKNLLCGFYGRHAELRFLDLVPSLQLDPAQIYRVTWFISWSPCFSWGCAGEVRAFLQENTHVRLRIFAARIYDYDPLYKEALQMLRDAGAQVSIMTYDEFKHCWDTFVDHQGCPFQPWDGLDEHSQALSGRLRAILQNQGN
NALP1 inh: NALP1 inhibition. S. cerevisiae NALP1/ASC/caspase-1 growth, X-gal OD620, 72 h. inhibition, % at 10 µM. actives 0.61% (n = 280,000). AID 2071; in the data active means inhibition mostly above about 24%, no sharp cut-off; inactive means mostly below about 32%
APOBEC3A confirm: confirmation of human APOBEC3A DNA deaminase inhibitors | shares compounds with A3A deaminase | recombinant A3A, ssDNA deaminase UDG fluorescence assay | inhibition, % at 20 µM | actives 63% (n = 1,400) | AID 493151;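 active means inhibition reaching a set limit, 80% of the first screen's cutoff, at 20 µM in any replicate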;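 further: plate controls were DMSO wells with A3A for no effect and wells lacking A3A enzyme for full effect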
UDG A3A counter: counter-screen for APOBEC3A inhibitors: UDG; UDG counterscreen, FAM/TAMRA uracil oligo fluorescence; 1,000 tested, under 10 active; inhibition, % at 20 µM; AID 504714; shares compounds with A3A deaminase; call rule not given here
Active calls of the source: *; nt = not tested or not shown.

SMILES	A3G deaminase	PolyA inh	A3A deaminase	NALP1 inh	APOBEC3A confirm	UDG A3A counter
COc1ccc(CCn2c(-c3ccc(C(C)(C)C)cc3)n[nH]c2=S)cc1OC	-1	10	-3	-1	nt	nt
O=C(CN1CCN(C2CCCCC2)CC1)c1c[nH]c2ccccc12	27	8	51*	10	20	nt
CC[N+]1(CC)CC2CCC(C)(C1)C2(C)C (stereo not given)	9	-1	58*	-11	79*	8
C[N+]1(C2CCC3CCCC2C3O)CCCC1 (stereo not given)	10	2	59*	26	74*	0
COCCn1c(C)cc(C(=O)COC(=O)c2cc3c(s2)CCC3)c1C	18	-8	43*	-7	27*	-3
COc1cccc(CNC(=O)CCCn2nc(C)c3c(C)n(-c4ccc(C)cc4)nc3c2=O)c1OC	0	5	-3	17	nt	nt
CCCc1n(CC(O)COC2CCCCC2)c2ccccc2[n+]1C (stereo not given)	13	1	56*	-14	76*	1
CC(=O)Nc1ccc(-c2ccccc2)s1	17	-4	45*	28	45*	0
CCN1CCN(c2ccc(S(=O)(=O)N3CCCCC3)cc2NC(=O)c2ccccc2)CC1	7	6	46*	nt	23*	2
NC(=S)Nn1c(-c2ccccc2)nc2ccccc2c1=O	-3	1	42*	20	2	-3
Cc1ccc(-n2nc(C)c3c(C)c(CCC(=O)O)c(C)nc32)cc1C	-4	-18	-1	-1	nt	nt
O=C(N/N=C\C=C\c1ccc2c(c1)OCO2)c1cccnc1	-4	nt	45*	28	1	3
CC(=O)c1ccc(OCCCC(=O)Nc2cc(S(=O)(=O)N3CCCCC3)ccc2C)cc1	5	nt	40*	nt	9	nt
COc1cc(C(=O)N/N=C(\C)c2ccc(NC(=O)Cc3ccccc3)cc2)ccc1O	-6	nt	-2	14	nt	nt
CNC(=O)c1ccc(Nc2nnc(-c3ccc(O)cc3)c3ccccc23)cc1	-7	-5	-14	9	nt	nt
CSc1cccc(NC(=O)c2[nH]c(C)c(C(C)=O)c2C)c1	-8	4	-4	12	nt	nt
CCN1C(N(C)CCc2c[nH]c3ccccc23)=N[C@@H](c2cccc(C(F)(F)F)c2)C(C(=O)OC)=C1C	4	nt	31	nt	nt	nt
CCCn1c(SCC(=O)NC2CCC(C)CC2)n[nH]c1=O (stereo not given)	-1	nt	2	nt	nt	nt
C=C(C)CSc1nc2sc3c(c2c(=O)n1-c1ccc(OC)cc1)CCN(C)C3	0	-6	0	8	nt	nt
Cc1ccsc1C(=O)OCC(=O)Nc1ccc(Cl)cn1	1	nt	2	nt	nt	nt
Cc1cc(C)cc(NC(=O)Cn2nnc(C(=O)NCc3ccc(F)cc3)c2N)c1	-2	3	-2	26	nt	nt
Cc1[nH]c(=O)c(C#N)c(C)c1CCC(=O)Nc1cc(S(C)(=O)=O)ccc1Cl	18	20	73*	4	42*	-3
Cc1ccccc1/C=C/c1cc[n+](C)cc1	19	2	59*	-1	73*	-3
COc1ccc2c(c1)N(C)/C(=C/c1cccc[n+]1C)S2	21	6	57*	3	88*	-3
CC1=C(C(=O)Nc2ccccc2C(=O)N2CCC(C)CC2)SCCO1	0	-5	-4	5	nt	nt
SMILES	A3G deaminase	PolyA inh	A3A deaminase	NALP1 inh	APOBEC3A confirm	UDG A3A counter
CC(C(=O)OCC(=O)NC1CCCCC1)N1C(=O)c2ccccc2C1=O (stereo not given)	-8	nt	-5	nt	nt	nt
CCN1C(N(C)CCc2cccs2)=N[C@@H](c2ccccc2)C(C(=O)OC)=C1C	22	-13	52*	23	52*	-2
CCn1cc(S(=O)(=O)Nc2ncccn2)cn1	-3	12	1	-7	nt	nt
Nn1c(SCC(=O)Nc2ccc3c(c2)OCCO3)nnc(CCC(=O)O)c1=O	16	12	74*	2	60*	2
CN1CCN(S(=O)(=O)c2cccc(C(=O)Nc3cc(C(F)(F)F)ccc3N3CCCCC3)c2)CC1	11	-3	44*	nt	18	nt
CCC1S/C(=C(\C#N)C(=O)NCc2ccco2)N(c2ccc(F)cc2)C1=O (stereo not given)	-5	-26	-4	19	nt	nt
Cc1onc(-c2ccccc2)c1C(=O)NCC(=O)Nc1cc(Cl)ccc1Cl	-5	nt	-4	nt	nt	nt
C=CCN=C1N[C@@H](c2ccccc2)C(C(=O)OC)=C(C)N1CCOC	6	7	51*	11	71*	-4
O=c1oc(-c2ccccc2)nc2sc3c(c12)CCC3	22	-24	56*	21	35*	-3
C[N+]1(CCn2ccc3ccccc32)CCCCC1	14	3	63*	3	68*	-1
O=C(Cc1cccs1)NNC(=S)NCc1ccco1	-7	9	78*	-16	-4	-3
Cc1ccc(C(=O)Nc2ccccc2N2CCOCC2)cc1S(=O)(=O)N1CCOCC1	-5	nt	2	nt	nt	nt
O=C(O)c1ccc(COc2ccc(/C=N/NC(=O)c3cccs3)cc2)cc1	17	11	51*	-6	4	nt
COc1ccc(OC)c(C2CC(=O)N3CN(c4cccc(Cl)c4C)CSC3=C2C#N)c1 (stereo not given)	37	11	5	-13	nt	nt
CCN(CC)c1ccc(NC(=O)CN2C(=O)CSc3ncccc32)c(C)c1	-6	8	-2	26	nt	nt
CCC(C)N1C(=O)N(c2cccc(Cl)c2)C(C)(O)CC1(C)C (stereo not given)	-4	0	-2	-12	nt	nt
CCC(=O)Nc1ccc(-c2nnc(SCC(=O)Nc3nccs3)n2C)cc1	29	6	53*	15	13	nt
O=C(CC1(O)C(=O)Nc2ccccc21)c1ccc2c(c1)OCO2 (stereo not given)	-2	7	79*	6	4	0
CN(Cc1ccco1)C(=O)Cn1cc(S(=O)(=O)N2CCCC2)c(S(=O)(=O)N2CCCC2)c1	-4	8	-4	5	nt	nt
COc1ccc(CNc2ccccc2)cc1Br	1	-3	-4	-80	nt	nt
CN1CCC(N(C)S(=O)(=O)c2ccc(NC(=O)c3ccc(S(=O)(=O)N(C)C)cc3)cc2)CC1	1	nt	47*	nt	39*	-3
COc1ccc(C2=NOC(C(=O)Nc3cc(C)on3)C2)cc1OC (stereo not given)	-3	-12	4	nt	nt	nt
Cc1ccc2c(c1)N(C)/C(=C/c1cccc[n+]1C)S2	23	-3	67*	15	91*	1
O=[N+]([O-])c1ccc(S(=O)(=O)N/N=C/c2ccsc2)cc1	-4	13	-3	-7	nt	nt
